From PubChem BioAssay (NCATS)
Results filed as inconclusive are left out. Calls of active or inactive are those of the source. Unless noted, calls come from the whole dose curve; as a rule, active = well fitted curve in either direction with a large enough effect (not every such curve was filed as active); inconclusive = small, poorly fitted or top-dose-only effect, or another doubt; inactive = flat fitted curve, though single readings scatter.

Key:
[1] = target: Lysosomal acid glucosylceramidase (Homo sapiens) (UniProt P04062); test: Glucocerebrosidase-p2 (AID 348; in the data active = potency below about 10 µM; note: potency is the fitted concentration of half-maximal effect); details: purified GBA, blue fluorogenic substrate, 40 min
Lysosomal acid glucosylceramidase (Homo sapiens), sequence (P04062 whole entry, looked up): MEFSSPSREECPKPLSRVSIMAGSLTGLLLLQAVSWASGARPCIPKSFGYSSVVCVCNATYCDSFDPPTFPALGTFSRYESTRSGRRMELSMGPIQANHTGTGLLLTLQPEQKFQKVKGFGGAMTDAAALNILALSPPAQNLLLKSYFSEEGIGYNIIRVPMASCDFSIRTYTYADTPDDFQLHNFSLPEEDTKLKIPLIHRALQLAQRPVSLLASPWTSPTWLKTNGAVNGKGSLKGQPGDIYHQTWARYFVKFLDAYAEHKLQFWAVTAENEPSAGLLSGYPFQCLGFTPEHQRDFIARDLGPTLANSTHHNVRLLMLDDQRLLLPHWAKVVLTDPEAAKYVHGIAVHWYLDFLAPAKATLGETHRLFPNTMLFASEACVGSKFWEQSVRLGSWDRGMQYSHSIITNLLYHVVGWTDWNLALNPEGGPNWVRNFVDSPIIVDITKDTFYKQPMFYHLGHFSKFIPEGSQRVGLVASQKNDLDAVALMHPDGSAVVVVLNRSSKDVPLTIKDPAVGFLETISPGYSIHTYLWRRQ
Outline: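 Compounds titrated from 0.6 nM upwards against 0.2 nM enzyme in pH 5.9 citric acid/KH2PO4, taurocholate, tween-20; blue fluorogenic substrate 80 uM, 40 min room temperature, stopped and read Ex 365/Em 440 for AC50.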

[2] = AP1 Signaling Pathway (AID 357); details: ME-180 AP-1-bla reporter, EGF-induced, beta-lactamase ratio, 5 h; at 7.69 µM (top of the series) unless noted;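 note: ME-180 reporter cells stimulated with EGF at its EC50 level; % is set by controls: 0 for no effect and ±100 for the full control effect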
Outline: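 In this screen, ME-180 cells in Opti-MEM with 0.5% dialyzed FBS received EC50 EGF and compound titrations for 5 h. AP-1 reporter beta-lactamase was detected via CCF4 ratio, giving AC50 for positive and negative modulators.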

[3] = target: Cytochrome P450 1A2 (Homo sapiens) (UniProt P05177); test: p450-cyp1a2 (AID 410; calls by dose curve; note: potency is the fitted concentration of half-maximal effect;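 for activity change, negative = inhibition: -100% = full effect of reference inhibitor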); details: recombinant CYP1A2, luciferin-ME demethylation, luminescence; series mostly up to 57 µM
Cytochrome P450 1A2 (Homo sapiens), sequence (P05177 whole entry, looked up): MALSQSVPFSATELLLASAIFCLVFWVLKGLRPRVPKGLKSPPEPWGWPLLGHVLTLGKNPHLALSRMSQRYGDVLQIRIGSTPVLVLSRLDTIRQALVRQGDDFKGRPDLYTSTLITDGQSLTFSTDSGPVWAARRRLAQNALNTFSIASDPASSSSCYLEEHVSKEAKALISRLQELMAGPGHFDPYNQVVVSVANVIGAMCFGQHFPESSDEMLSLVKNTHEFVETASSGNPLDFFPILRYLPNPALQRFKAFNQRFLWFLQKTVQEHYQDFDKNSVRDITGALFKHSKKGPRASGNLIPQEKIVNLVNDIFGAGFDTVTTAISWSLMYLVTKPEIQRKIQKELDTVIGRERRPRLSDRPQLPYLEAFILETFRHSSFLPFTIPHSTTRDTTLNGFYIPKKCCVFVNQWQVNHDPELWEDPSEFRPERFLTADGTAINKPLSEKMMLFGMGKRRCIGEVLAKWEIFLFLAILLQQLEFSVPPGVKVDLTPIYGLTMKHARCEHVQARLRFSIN
Outline: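 Inhibition was calculated relative to 57 uM furafylline (full inhibition). The reaction used human CYP1A2 at 20nM with Luciferin-ME at its Km, 100uM, driven by an NADPH-regenerating system for 60 min at room temperature.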

[4] = NFAT Signaling Pathway (AID 444); details: Jurkat NFAT-bla M1, carbachol, beta-lactamase ratio, 5 h; at 7.69 µM (top of the series) unless noted;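 note: carbachol stimulus at about its EC50 of 1 µM final; % is set by controls: 0 for no effect and ±100 for the full control effect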
Outline: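 Read-out: CCF4 FRET ratio (460 nm/530 nm) after 1 h RT dye loading, used for %activity and AC50 from titration series. Cells: Jurkat NFAT-β-lactamase/M1 line, treated with compound plus 1 uM carbachol for 5 h, 37 °C.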

[5] = Stat Signaling Pathway (AID 446); details: ME-180 SIE beta-lactamase reporter, IL-6 stimulated, 5 h; at 7.69 µM (top of the series) unless noted;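 note: ME-180 cervical cancer cells given 40 pM IL-6 alongside compound; SIE-controlled beta-lactamase reporter measured as 460/530 nm FRET emission ratio; % is set by controls: 0 for no effect and ±100 for the full control effect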
Outline: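 IL-6/STAT signaling read in ME-180 cells via an SIE beta-lactamase reporter. Stimulus was 40 pM IL-6 (its AC50) for 5 hrs, so both activation and inhibition register.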

[6] = target: Glucocorticoid receptor (Homo sapiens) (UniProt P04150); test: GR-EFC Redistribution (AID 451; calls by dose curve; note: potency is the fitted concentration of half-maximal effect); details: CHO-K1 GR-EFC translocation, beta-gal luminescence, 2 h
Glucocorticoid receptor (Homo sapiens), sequence (P04150 whole entry, looked up, the tested form may be a part): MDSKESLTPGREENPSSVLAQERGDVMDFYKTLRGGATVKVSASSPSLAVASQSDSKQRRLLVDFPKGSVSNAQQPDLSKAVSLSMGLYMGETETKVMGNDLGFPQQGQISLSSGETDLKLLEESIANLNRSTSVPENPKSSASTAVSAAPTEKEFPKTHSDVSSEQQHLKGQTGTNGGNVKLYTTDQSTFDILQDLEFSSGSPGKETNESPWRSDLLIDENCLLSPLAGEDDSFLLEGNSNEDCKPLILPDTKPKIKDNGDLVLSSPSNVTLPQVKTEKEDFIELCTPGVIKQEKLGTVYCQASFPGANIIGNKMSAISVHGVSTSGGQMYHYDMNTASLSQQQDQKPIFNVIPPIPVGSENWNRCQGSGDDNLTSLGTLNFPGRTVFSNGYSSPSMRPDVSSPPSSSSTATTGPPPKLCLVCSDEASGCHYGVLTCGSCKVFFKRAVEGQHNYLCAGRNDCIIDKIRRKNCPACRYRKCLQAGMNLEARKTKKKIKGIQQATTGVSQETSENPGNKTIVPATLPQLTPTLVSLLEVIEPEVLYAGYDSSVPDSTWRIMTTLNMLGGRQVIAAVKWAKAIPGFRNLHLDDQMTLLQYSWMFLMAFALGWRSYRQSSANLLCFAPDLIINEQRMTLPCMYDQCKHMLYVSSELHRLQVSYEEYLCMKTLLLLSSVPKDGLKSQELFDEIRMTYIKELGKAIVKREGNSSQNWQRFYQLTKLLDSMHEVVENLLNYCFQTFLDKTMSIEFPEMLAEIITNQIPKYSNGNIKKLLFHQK
Outline: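 Translocation of GR-ED fusion to nuclear EA restores b-gal, read by luminescence after 1 h room-temperature detection. Engineered CHO-K1 biosensor cells, 1,000/well, exposed 2 h at 37 C to titrations up to 46 uM final.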

[7] = target: Mitogen-activated protein kinase 10 (Mus musculus) (UniProt Q61831); test: JNK3 AlphaScreen Assay (AID 530); details: JNK3 lysate, c-Jun phosphorylation; series mostly up to 57.1 µM;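 note: kinase came from lysate of stimulated human HepG2 cells; signal reports phosphorylation of biotinylated GST-cJun 1-79 at Ser73 with 10 µM ATP; % is set by controls: 0 for no effect and ±100 for the full control effect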
Outline: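 Room-temperature AlphaScreen kinase assay; pre-activated HepG2 lysate as JNK3 source, biotin-GST-cJun(1-79) substrate, 10 uM ATP, compound 15 min preincubation.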

[8] = target: 3',5'-cyclic-AMP phosphodiesterase 4B (Homo sapiens) (UniProt Q07343); test: qHTS Assay for Inhibitors of PDE-IV (AID 607; active = well fitted activation curve with a large enough effect in the main read-out, with a control signal flat, not every such curve was filed as active; note: % of control where 0% means no effect); details: HEK293 ACTOne CNG channel cells, membrane potential fluorescence; series mostly up to 22.9 µM
3',5'-cyclic-AMP phosphodiesterase 4B (Homo sapiens), sequence (Q07343 whole entry, looked up): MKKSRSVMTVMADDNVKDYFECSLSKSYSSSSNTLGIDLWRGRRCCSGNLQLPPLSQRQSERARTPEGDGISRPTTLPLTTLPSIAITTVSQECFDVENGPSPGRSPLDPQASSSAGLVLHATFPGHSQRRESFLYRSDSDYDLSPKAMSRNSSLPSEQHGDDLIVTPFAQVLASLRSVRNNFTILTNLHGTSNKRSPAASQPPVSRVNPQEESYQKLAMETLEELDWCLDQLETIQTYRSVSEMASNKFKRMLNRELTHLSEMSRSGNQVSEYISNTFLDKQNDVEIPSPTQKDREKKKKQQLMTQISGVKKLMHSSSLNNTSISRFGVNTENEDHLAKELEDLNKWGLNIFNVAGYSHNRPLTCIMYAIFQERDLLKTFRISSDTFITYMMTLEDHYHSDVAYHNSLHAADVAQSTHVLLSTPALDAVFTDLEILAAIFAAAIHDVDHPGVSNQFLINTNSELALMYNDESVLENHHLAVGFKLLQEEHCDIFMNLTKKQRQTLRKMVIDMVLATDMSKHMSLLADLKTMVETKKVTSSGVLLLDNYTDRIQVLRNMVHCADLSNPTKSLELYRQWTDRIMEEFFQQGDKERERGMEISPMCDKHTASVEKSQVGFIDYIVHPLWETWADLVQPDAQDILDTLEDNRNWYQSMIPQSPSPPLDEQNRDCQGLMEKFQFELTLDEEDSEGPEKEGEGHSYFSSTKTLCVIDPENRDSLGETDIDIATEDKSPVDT
Outline: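 Live HEK293 cells with a modified cyclic nucleotide-gated (CNG) channel report intracellular cAMP via membrane-potential dye fluorescence (ex 535/em 590 nm). Endogenous PDE-IV was targeted. Compounds were tested at up to 22.9 uM final; RO 20-1724 100 uM served as control.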

[9] = Primary qHTS for small molecule stabilizers of the endoplasmic reticulum resident proteome: Secreted ER Calcium Modulated Protein (SERCaMP) assay (AID 1508630; active = well fitted curve in the direction sought with a large enough effect; an effect the other way counts as inactive or inconclusive; note: % is set by controls: 0 for no effect and ±100 for the full control effect); details: SH-SY5Y GLuc-SERCaMP (Gaussia luciferase released on ER calcium loss) secretion, thapsigargin, luminescence; series mostly up to 38.4 µM
Outline: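 GLuc-SERCaMP-expressing SH-SY5Y cells, pretreated 16 h with compound, are challenged with thapsigargin to empty ER calcium stores; after 4 h, coelenterazine is added directly to the medium and luminescence is imaged.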

[10] = target: Cytochrome P450 2C9 (Homo sapiens) (UniProt P11712); test: qHTS Assay for Inhibitors and Substrates of Cytochrome P450 2C9 (AID 883; active = well fitted curve in the direction sought with a large enough effect; an effect the other way counts as inactive or inconclusive; note: % is set by controls: 0 for no effect and ±100 for the full control effect; nearly all actives have a fitted effect of over 60% in size); details: recombinant CYP2C9, luciferin-H luminescence, 60 min; series mostly up to 57.1 µM
Cytochrome P450 2C9 (Homo sapiens), sequence (P11712 whole entry, looked up): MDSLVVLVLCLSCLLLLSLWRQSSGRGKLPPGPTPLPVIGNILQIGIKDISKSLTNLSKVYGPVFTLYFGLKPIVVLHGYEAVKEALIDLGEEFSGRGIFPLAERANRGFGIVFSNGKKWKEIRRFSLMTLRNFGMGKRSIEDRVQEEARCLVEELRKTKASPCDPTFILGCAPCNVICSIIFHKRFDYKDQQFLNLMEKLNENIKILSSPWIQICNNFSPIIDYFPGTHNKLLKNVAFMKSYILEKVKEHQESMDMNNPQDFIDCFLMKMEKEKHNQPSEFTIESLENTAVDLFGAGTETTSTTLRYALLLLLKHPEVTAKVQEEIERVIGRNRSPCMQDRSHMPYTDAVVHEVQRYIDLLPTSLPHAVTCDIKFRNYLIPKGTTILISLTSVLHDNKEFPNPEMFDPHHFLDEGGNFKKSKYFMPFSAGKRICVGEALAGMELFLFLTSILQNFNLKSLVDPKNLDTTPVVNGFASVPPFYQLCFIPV
Outline: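 Luminescent read-out of deoxyluciferin hydroxylation, normalized to 57uM sulphaphenazole (AC100). Reaction: 10nM enzyme, 100uM Luciferin-H (equal to KM), 25mM KPO4, 10 min compound preincubation, then 60 min with NADPH regeneration, both at 37C.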

[11] = target: Cytochrome P450 2C19 (Homo sapiens) (UniProt P33261); test: qHTS Assay for Inhibitors and Substrates of Cytochrome P450 2C19 (AID 899; active = well fitted curve in the direction sought with a large enough effect; an effect the other way counts as inactive or inconclusive; note: % is set by controls: 0 for no effect and ±100 for the full control effect; nearly all actives have a fitted effect of over 60% in size); details: recombinant CYP2C19, luciferin-H EGE luminescence; series mostly up to 57.1 µM
Cytochrome P450 2C19 (Homo sapiens), sequence (P33261 whole entry, looked up): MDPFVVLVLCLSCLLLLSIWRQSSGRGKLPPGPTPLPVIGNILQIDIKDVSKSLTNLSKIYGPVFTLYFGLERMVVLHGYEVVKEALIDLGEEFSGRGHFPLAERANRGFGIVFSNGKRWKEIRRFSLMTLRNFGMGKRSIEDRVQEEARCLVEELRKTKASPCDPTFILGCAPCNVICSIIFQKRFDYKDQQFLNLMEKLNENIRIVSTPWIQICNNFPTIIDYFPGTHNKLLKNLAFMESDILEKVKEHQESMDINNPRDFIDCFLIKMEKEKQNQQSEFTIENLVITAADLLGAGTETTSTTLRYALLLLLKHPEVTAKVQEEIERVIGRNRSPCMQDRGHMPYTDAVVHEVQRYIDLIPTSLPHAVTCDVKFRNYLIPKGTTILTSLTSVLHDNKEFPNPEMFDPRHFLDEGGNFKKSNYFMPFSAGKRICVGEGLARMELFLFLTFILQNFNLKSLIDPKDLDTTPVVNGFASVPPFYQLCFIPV
Outline: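 Luminescence readout of luciferin formed from 10uM Luciferin-H EGE (KM level) by 5 nM CYP2C19 in 50mM KPO4. 60 min NADPH-driven reaction at 37C after 10 min compound preincubation; data scaled to 57uM ketoconazole inhibition.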

[12] = target: Cytochrome P450 3A4 (Homo sapiens) (UniProt P08684); test: qHTS Assay for Inhibitors and Substrates of Cytochrome P450 3A4 (AID 884; active = well fitted curve in the direction sought with a large enough effect; an effect the other way counts as inactive or inconclusive; note: nearly all actives have a fitted effect of over 50% in size; note: potency is the fitted concentration of half-maximal effect); details: recombinant CYP3A4, Luciferin-PPXE luminescence; series mostly up to 57.1 µM
Cytochrome P450 3A4 (Homo sapiens), sequence (P08684 whole entry, looked up): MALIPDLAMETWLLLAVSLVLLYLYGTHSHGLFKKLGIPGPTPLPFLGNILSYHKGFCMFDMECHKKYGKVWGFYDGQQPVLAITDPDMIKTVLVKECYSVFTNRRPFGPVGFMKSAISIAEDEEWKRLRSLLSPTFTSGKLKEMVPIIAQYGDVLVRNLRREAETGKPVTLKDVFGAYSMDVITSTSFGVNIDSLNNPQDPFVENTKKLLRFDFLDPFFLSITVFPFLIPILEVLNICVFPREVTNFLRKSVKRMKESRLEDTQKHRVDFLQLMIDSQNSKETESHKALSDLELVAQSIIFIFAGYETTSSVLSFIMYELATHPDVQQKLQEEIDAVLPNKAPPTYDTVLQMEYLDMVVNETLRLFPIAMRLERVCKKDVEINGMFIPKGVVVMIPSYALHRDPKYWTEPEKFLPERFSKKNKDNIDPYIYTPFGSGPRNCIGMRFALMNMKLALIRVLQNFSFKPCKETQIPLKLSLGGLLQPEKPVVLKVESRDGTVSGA
Outline: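 20 nM human CYP3A4 with 25 uM Luciferin-PPXE (at KM) in 200 mM KPO4, preincubated 10 min with compound; NADPH regeneration started a 60 min RT reaction. Luciferin detected by luminescence, normalized to 57 uM ketoconazole as full inhibition.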

[13] = target: Cytochrome P450 3A4 (Homo sapiens) (UniProt P08684); test: qHTS Assay for Activators of Cytochrome P450 3A4 (AID 885; active = well fitted curve in the direction sought with a large enough effect; an effect the other way counts as inactive or inconclusive; note: nearly all actives have a fitted effect of over 65% in size; note: potency is the fitted concentration of half-maximal effect); details: recombinant CYP3A4, Luciferin-PPXE luminescence, 60 min; series mostly up to 57.1 µM
Outline: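 Quantitative HTS format: compounds preincubated with 20nM human CYP3A4 and Luciferin-PPXE substrate at KM, reaction started by NADPH regeneration, stopped after 60 min, luciferase luminescence read 20 min later.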

[14] = target: Cytochrome P450 2D6 (Homo sapiens) (UniProt P10635); test: qHTS Assay for Inhibitors and Substrates of Cytochrome P450 2D6 (AID 891; active = well fitted curve in the direction sought with a large enough effect; an effect the other way counts as inactive or inconclusive; note: nearly all actives have a fitted effect of over 60% in size; note: potency is the fitted concentration of half-maximal effect); details: recombinant CYP2D6, luciferin-ME EGE luminescence; series mostly up to 57.1 µM
Cytochrome P450 2D6 (Homo sapiens), sequence (P10635 whole entry, looked up): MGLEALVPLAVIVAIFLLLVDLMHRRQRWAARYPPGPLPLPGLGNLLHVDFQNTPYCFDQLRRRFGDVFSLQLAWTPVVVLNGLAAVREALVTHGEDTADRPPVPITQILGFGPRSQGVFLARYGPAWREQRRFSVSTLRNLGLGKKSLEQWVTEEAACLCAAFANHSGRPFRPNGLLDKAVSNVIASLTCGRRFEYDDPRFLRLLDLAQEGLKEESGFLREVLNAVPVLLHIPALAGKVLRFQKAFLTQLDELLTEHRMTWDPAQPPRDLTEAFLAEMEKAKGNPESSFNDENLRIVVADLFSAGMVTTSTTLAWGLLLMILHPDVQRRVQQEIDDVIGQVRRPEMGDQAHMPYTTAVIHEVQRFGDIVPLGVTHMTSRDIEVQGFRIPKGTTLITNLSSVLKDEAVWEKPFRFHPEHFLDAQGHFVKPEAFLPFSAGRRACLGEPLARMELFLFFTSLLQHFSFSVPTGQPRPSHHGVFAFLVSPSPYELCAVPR
Outline: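 Human CYP2D6 (5 nM) with 30 uM Luciferin-ME EGE (at Km) in 100 mM KPO4, compound preincubated 10 min, then NADPH regeneration system for 60 min at room temperature. Luciferin read by luminescence; normalized to 1.43 uM quinidine.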

[15] = target: Glucocorticoid receptor (Homo sapiens) (UniProt P04150); test: GR-GFP Redistribution (AID 450;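 active = compounds whose dose series gives a full or clear partial fitted curve of increased nuclear translocation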; note: potency is the fitted concentration of half-maximal effect); details: U2OS GR-GFP nuclear translocation, laser cytometry, 2 h
[16] = qHTS Assay for Identification of Small Molecule Agonists for Hypoxia Response Element Signaling Pathway (AID 914; active = well fitted activation curve with a large enough effect in the signal ratio, with a control signal flat, not every such curve was filed as active; the % refers to the signal ratio; note: potency is the fitted concentration of half-maximal effect); details: ME-180 (cervical carcinoma) HRE-bla reporter, beta-lactamase ratio, CoCl2, 17 h; activation: active compounds read high
Outline: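 In Opti-MEM containing 0.5% dialyzed FBS and 10 mM HEPES, ME-180 HRE-bla cells received a compound titration and EC50 CoCl2. They were incubated 17 hours, then CCF4-loaded 2.5 hours at room temperature before ratio reading.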

CC(C)NC(=O)N1CCC2(CC1)CCN(C(=O)c1cccn1C)CC2
inactive: Potency [1] > 11.4 µM | activity change, negative = inhibition [2] 15.2% | Potency [3] | activity change, negative = inhibition [4] 7.13% | activity, negative = inhibition [5] 2.35% | Potency [6] > 46 µM | Potency [7] | Potency [8] | outcome [9]

CS(=O)(=O)N1CCC2(CC1)CN(c1ccc(-c3ccccc3)cc1)C2
inactive: Potency [1] > 11.4 µM | activity change, negative = inhibition [2] -8.52% | Potency [3] | activity change, negative = inhibition [4] -6.69% | activity, negative = inhibition [5] -25.1% | Potency [6] > 46 µM | Potency [7] | Potency [8] | Potency [10] | Potency [11] | outcome [9]

O=C(Nc1cccc(F)c1)N1CCC2(CC1)CCN(C(=O)c1ccco1)CC2
inactive: Potency [1] > 11.4 µM | activity change, negative = inhibition [2] -3.88% | Potency [3] | activity change, negative = inhibition [4] 4.6% | activity, negative = inhibition [5] 4.97% | Potency [6] > 46 µM | Potency [7] | Potency [8] | Potency [12] | outcome [9]

O=C(c1cccc(F)c1)N1CCC2(CC1)CN(c1ccc(-c3ccccc3)cc1)C2
inactive: Potency [1] > 11.4 µM | activity change, negative = inhibition [2] 9.76% | Potency [3] | activity change, negative = inhibition [4] -5.75% | activity, negative = inhibition [5] -20.4% | Potency [6] > 46 µM | Potency [7] | Potency [8] | Potency [12] | outcome [9]
active: Potency [13] 2.51 µM

Cn1cccc1C(=O)N1CCC2(CCCN(c3ncccn3)C2)CC1
inactive: Potency [1] > 11.4 µM | activity change, negative = inhibition [2] 7.97% | Potency [3] | activity change, negative = inhibition [4] 2.93% | activity, negative = inhibition [5] -5.18% | Potency [6] > 46 µM | Potency [7] | Potency [8] | Potency [10] | Potency [14] | Potency [11] | outcome [9]

Cc1nc2cnc(N(C)C)nc2n(C)c1=O
active: Potency [3] 3.98 µM
inactive: Potency [1] > 11.4 µM | activity change, negative = inhibition [2] -9.37% | activity change, negative = inhibition [4] -9.43% | activity, negative = inhibition [5] 0.339% | Potency [6] > 46 µM | Potency [7] | Potency [8] | Potency [13] | outcome [9]

O=C(c1ccco1)N1CCC2(CCCN(c3ccccc3)C2)CC1
inactive: Potency [1] > 11.4 µM | activity change, negative = inhibition [2] -6.34% | Potency [3] | activity change, negative = inhibition [4] -15.1% | activity, negative = inhibition [5] -2.43% | Potency [6] > 46 µM | Potency [7] | Potency [8] | Potency [13] | outcome [9]

O=C(c1cccc(F)c1)N1CCC2(CCCN(c3ccc(-c4ccccc4)cc3)C2)CC1
active: Potency [3] 15.8 µM
inactive: Potency [1] > 11.4 µM | activity change, negative = inhibition [2] 6.64% | activity change, negative = inhibition [4] -3.55% | activity, negative = inhibition [5] 1.09% | Potency [6] > 46 µM | Potency [7] | Potency [8] | Potency [13] | outcome [9]

O=S(=O)(c1ccccc1)N1CCC[C@@]2(CCN(c3cccc(-c4ccccc4)c3)C2)C1
inactive: Potency [1] > 11.4 µM | activity change, negative = inhibition [2] -23.9% | activity change, negative = inhibition [4] -13.7% | activity, negative = inhibition [5] -8.6% | Potency [6] > 46 µM | Potency [7] | Potency [8] | Potency [13] | outcome [9]
active: Potency [3] 15.8 µM

Cn1cc(-c2nc3cnc(Oc4ccccc4)nc3n(CCC#N)c2=O)c2ccccc21
active: Potency [3] 3.16 µM | Potency [16] 3.16 µM
inactive: Potency [1] > 11.4 µM | activity change, negative = inhibition [2] 5.74% | activity change, negative = inhibition [4] 7.14% | Potency [15] > 9.22 µM | Potency [6] > 46 µM | Potency [7] | Potency [8] | Potency [13] | outcome [9]

O=C(Nc1cccc(F)c1)N1CC[C@@]2(CCCN(S(=O)(=O)c3ccccc3)C2)C1
active: Potency [3] 15.8 µM
inactive: Potency [1] > 11.4 µM | activity change, negative = inhibition [2] -21% | activity change, negative = inhibition [4] 7.62% | activity, negative = inhibition [5] -7.95% | Potency [6] > 46 µM | Potency [7] | Potency [8] | Potency [13] | outcome [9]

CC(C)NC(=O)N1CCCC2(CCN(C(=O)c3ccco3)CC2)C1
inactive: Potency [1] > 11.4 µM | activity change, negative = inhibition [2] 4.82% | Potency [3] | activity change, negative = inhibition [4] -9.54% | activity, negative = inhibition [5] -11.2% | Potency [6] > 46 µM | Potency [7] | Potency [8] | Potency [13] | outcome [9]
active: Potency [14] 2.51 µM

COC(=O)N1CCC2(CCCN(C(=O)Nc3ccc(OC)cc3)C2)CC1
active: Potency [3] 20 µM
inactive: Potency [1] > 11.4 µM | activity change, negative = inhibition [2] -3.8% | activity change, negative = inhibition [4] -6.91% | activity, negative = inhibition [5] -13.9% | Potency [6] > 46 µM | Potency [7] | Potency [8] | Potency [13] | outcome [9]

N#Cc1cccc(NC(=O)N2CC[C@@]3(CCCN(S(=O)(=O)c4ccccc4)C3)C2)c1
active: Potency [3] 25.1 µM | Potency [12] 3.16 µM
inactive: Potency [1] > 11.4 µM | activity change, negative = inhibition [2] -14% | activity change, negative = inhibition [4] 3.6% | activity, negative = inhibition [5] -7.29% | Potency [7] | Potency [8] | Potency [13] | outcome [9]

COc1ccc(NC(=O)N2CCCC3(CCN(C(=O)c4cccn4C)CC3)C2)cc1
active: Potency [3] 25.1 µM
inactive: Potency [1] > 11.4 µM | activity change, negative = inhibition [2] -2.59% | activity change, negative = inhibition [4] -20.9% | activity, negative = inhibition [5] -3.06% | Potency [6] > 46 µM | Potency [7] | Potency [8] | Potency [13] | outcome [9]
